Compound activity deposited in PubChem BioAssay by National Center for Advancing Translational Sciences (NCATS).
This is a sample that favours compounds with a hit; in the whole collection about 8% have one here.
HT1080NT lethal – kills 2HG-producing HT-1080-NT fibrosarcoma cells; HT-1080-NT fibrosarcoma viability, CellTiter-Glo ATP luminescence, 48 h; Potency, µM (titrated, usually from 46.1 µM), most hits filed as cytotoxic; 360,000 tested, 1.6% active; AID 686970;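 also: NT is the 2HG producing partner of a matched IDH1 knockdown line; nearly all actives have a fitted effect of over 55% in size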
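A 48-hour cytotoxicity screen used HT-1080-NT cells plated 2 hours before compound delivery. ATP-based CellTiter-Glo luminescence measured viability, normalized to DMSO and no-cell controls.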
KB-V1 MDR tox – KB-V1 MDR subline cytotoxicity; KB-V1 MDR cells viability, CellTiter-Glo, 72 h; Potency, µM (highest dose often 46.1 µM), usual class: cytotoxic; 400,000 tested, 3.4% active; AID 1347076; also: nearly all actives have a fitted effect of over 60% in size
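Following 72 h at 37 degrees C with compound, KB-V1 cell viability was read by CellTiter-Glo luminescence, medium being phenol-red-free DMEM plus 10% FBS; concentration-response parameters came from normalized, curve-fitted qHTS data.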
SW480 rerep – induces DNA re-replication in SW480 colon adenocarcinoma cells. Potency, µM (series often up to 46.1 µM), hits mostly activators. 340,000 tested, 1.8% active. SW480 DNA re-replication, Hoechst DNA content imaging, 48 h. AID 624297; also: nearly all actives have a fitted effect of over 55% in size
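250 cells/well; 23 nL cpd via pin tool; 48 hr, 37 C, 5% CO2; Hoechst 40 min; imager read of total nuclear intensity, ex 405/em 500-530 nm.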
KB-3-1 tox – KB-3-1 parental cell cytotoxicity | KB-3-1 viability, CellTiter-Glo ATP luminescence, 72 h | Potency, µM (highest dose often 46.1 µM), hits mostly cytotoxic | 400,000 tested, 1.4% active; also: nearly all actives have a fitted effect of over 60% in size
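Cells are dispensed, compounds pinned in, plates held at 37 °C for 72 h, then CellTiter-Glo is added and luminescence read after 10 minutes. Cell line: parental KB-3-1 in phenol-red-free DMEM, 10% FBS.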
HT1080 IDH1KD tx – toxicity to HT-1080 IDH1 knockdown cells (counter line); HT-1080 IDH1 knockdown viability, ATP luminescence, 48 h; Potency, µM (top dose mostly 46.1 µM), hits mostly cytotoxic; 360,000 tested, 2% active
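HT-1080-IDH1KD cells (IDH1 knocked down), 750/well in RPMI with 5% FBS, treated with compound 48 h at 37 degrees C. Viability by CellTiter-Glo luminescence, normalised to DMSO and no-cell wells; concentration-response curves classed.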
MCF10A rereplic – DNA re-replication induction in MCF 10a cells; Potency, µM (series often up to 46.1 µM), hits mostly activators; MCF 10A DNA re-replication, Hoechst nuclear intensity, 48 h; 350,000 tested, 2.9% active; AID 624296; also: nearly all actives have a fitted effect of over 50% in size
A number is an active result; - = inactive; ? = inconclusive; . = no result shown; [ ] = another dose, or the depositor's remark. Calls follow the shape of the dose curve; as a rule, active = well fitted curve in the direction sought with a large enough effect; inconclusive = small, poorly fitted or top-dose-only effect, or another doubt; inactive = no such curve, though single readings can be large; an effect the other way counts as inactive or inconclusive.

SMILES	HT1080NT lethal	KB-V1 MDR tox	SW480 rerep	KB-3-1 tox	HT1080 IDH1KD tx	MCF10A rereplic
O=C(/C=C/c1ccco1)N1CCN(C/C=C/c2ccccc2)CC1	-	15µM	-	-	-	?
O=Cc1ccc2noc(-c3ccc(Cl)cc3)c2c1	-	23.1µM	?	?	-	-
CC(C)n1c(=N)c(C(=O)NC2CCCCC2)cc2c(=O)n3ccccc3nc21	.	?	.	-	.	.
COc1ccc(C(CC(=O)c2ccc(C)cc2)C(C#N)C#N)cc1OC (stereo not given)	21µM	?	?	?	23µM	21µM
COc1cc(C(=O)NCC(c2ccco2)N2CCCC2)ccc1OCc1c(C)noc1C (stereo not given)	-	10µM	-	?	-	-
O=C(Cn1c(=O)n(-c2ccccc2)c(=O)c2sc3ccccc3c21)NC1CCCC1	.	-	.	-	.	.
COC(=O)C1(C)CN(S(=O)(=O)c2ccc(C)cc2)c2cc(OC)ccc2C1=O (stereo not given)	-	?	?	?	-	-
CN1C(=O)C2CCCCN2c2ccc(C(=O)NCc3ccccc3Br)cc21 (stereo not given)	.	-	.	-	.	.
CCOc1ccc(C(=O)CSc2nc3cc(C(=O)NC4CCCC4)ccc3c(=O)n2CC2CCCO2)cc1 (stereo not given)	.	-	.	-	.	.
Cc1ccc(/C=C/C(=O)N2CCC(Cc3ccccc3)CC2)cc1	-	21µM	-	-	-	?
Cc1csc[n+]1CC(=O)c1ccccc1	.	-	.	-	.	.
C#CCOCCOCCOCCNc1nc(N2CCN(C(=O)CCCCCCCCCCNC(=O)[C@@H](CCSC)n3cc(CCO)nn3)CC2)nc(N2CCN(C(=O)CCCCCCCCCCNC(=O)[C@H](CO)n3cc(CCCCCN)nn3)CC2)n1	?	-	-	-	?	-
C(=N\Nc1ccc2ccccc2n1)/c1ccc2c(c1)OCCO2	-	18.4µM	?	-	-	23.1µM
COc1ccc(OCCNc2cc(N3CCOCC3)ccc2[N+](=O)[O-])cc1	?	?	-	-	?	-
CCc1ccc(NC(=O)c2cc3c([nH]c2=O)CC(C)(C)CC3=O)cc1	.	-	.	-	.	.
Cc1cc2c(cc1S(=O)(=O)N(CCN(C)C)Cc1ccccc1)OCC(=O)N2	.	-	.	-	.	.
CCCNc1nc(C)cc(-c2cc(-c3ccccc3)on2)n1	-	-	-	-	-	-
COc1ccc(-c2cc(NC=O)c3ncc(-c4cccc(C(F)(F)F)c4)n3c2)c(OC)c1	?	?	.	?	13µM	.
COc1ccccc1C(=O)NCCSc1c(C)[nH]c2ccccc12	.	?	.	-	.	.
COc1ccc(C2C=C(c3ccccc3)Nc3nc(NS(=O)(=O)c4ccccc4)nn32)cc1 (stereo not given)	.	-	.	-	.	.
O=[N+]([O-])c1ccc(Cl)c(C2Nc3cccc4cccc(c34)N2)c1	-	?	-	10.3µM	-	-[0.0737 µM]
CCC(C(=O)N1CCC(C(N)=O)CC1)n1nc(C)n2c(cc3occc32)c1=O (stereo not given)	-	-	-	-	-	-
CCc1cc2c(=O)c(-c3nc4ccccc4[nH]3)coc2cc1OC(=O)N1CCOCC1	-	3.3µM	-	?	-	?
O=S(=O)(c1ccc2ncccc2c1)N1CCN(c2nc(-c3cccs3)nc3ccccc23)CC1	-	.	.	.	-	.
COc1ccc(CS(=O)(=O)/C(Cl)=C(/Cl)C(=O)Nc2ccc(OC)nc2)cc1	23µM	3.7µM	0.82µM	?	8.2µM	0.41µM
SMILES	HT1080NT lethal	KB-V1 MDR tox	SW480 rerep	KB-3-1 tox	HT1080 IDH1KD tx	MCF10A rereplic
Cc1ncnc2nc[nH]c12	.	10.3µM	.	3.26µM	.	.
O=C(Nc1c(C(=O)N2CCN(c3ccccc3)CC2)oc2ccccc12)c1ccc(Br)o1	.	-	.	-	.	.
Cc1cccc(-c2noc(CN(C(=O)COc3ccc(C(C)C)cc3)C(C)C)n2)c1	.	-	.	-	.	.
O=C(Nc1nnc(CSCc2ccc(F)cc2)s1)c1cccc([N+](=O)[O-])c1	-	4.6µM	?	?	-	?
CCOC(=O)c1cnc(-n2cc(C)cn2)nc1NCc1ccc2c(c1)OCO2	-	4.11µM	-	-	-	-
COC(=O)CNc1c(-c2ccccn2)nc2ccc(Br)cn12	-	5.2µM	-	-	-	-
Cc1ccc(-n2nnnc2SCC(=O)NCCc2ccccc2)cc1C	.	-	.	-	.	.
COc1cc(CNCCO)cc(Cl)c1OCc1ccc(Cl)cc1Cl	21µM	-	?	-	16µM	?
CN(C)c1ccc(C(=O)Nc2c(C(=O)NC(C)(C)C)oc3ccccc23)cc1	.	-	.	-	.	.
CSc1ccccc1NC(=O)Nc1ccc(Cl)cc1	14.1µM	-	?	-	?	?
CSc1ncc(C(=O)Nc2ccc(C)c(Cl)c2)c(-c2ccccc2)n1	.	-	.	-	.	.
COc1cccc(/C=N/NC(=O)c2ccc([N+](=O)[O-])cc2Cl)c1O	?	9.2µM	?	-	?	?
Cc1noc(C)c1COC(=O)c1ccc(N(C)C)cc1	-	4.1µM	-	?	-	-
Cc1ccc(-c2nnc(N3CCC(C)CC3)c3ccccc23)cc1C	?	?	-	-	29µM	?
COc1cccc(NC(=O)CN(C)C(=O)CC2Sc3ccccc3NC2=O)c1 (stereo not given)	-	23.1µM	-	-	-	-
C=CCN(c1ccccc1)S(=O)(=O)c1cccc(C(=O)NCC(c2ccccc2OC)N2CCCC2)c1 (stereo not given)	23µM	-	?	-	?	-
COC(=O)c1cc(C)nc2c1C(=O)C(=O)C=C2N1CCOCC1	6.51µM	?	?	?	5.17µM	?
Cn1c(=O)c(C(=O)Nc2ccccn2)c(O)c2ccccc21	-	2.3µM	-	18µM	-	-
Oc1ccccc1C(Nc1nccs1)c1ccc2cccnc2c1O (stereo not given)	?	12µM	-	2.3µM	7.3µM	?
O=[N+]([O-])c1ccc(OCc2cnc(Cl)s2)c([N+](=O)[O-])c1	-	1.16µM	-	6.51µM	-	?
CC(C)(C)NC(=O)CSc1ncnc2c1nnn2Cc1ccccc1Cl	?	-	?	-	?	15µM
CCCc1cc(C(=O)N/N=C/c2ccc(C)o2)c2ccccc2n1	?	?	?	?	21µM	?
C[C@H](O)[C@@H]1C(=O)N2C(C(=O)O)=C(SCCN=CN)C[C@@H]12	.	.	-	.	.	-
CCn1c(=O)c2cc(C(=O)NCCCN(C)Cc3ccccc3)sc2c2ccccc21	.	-	.	?	.	.
CCc1nc(SCC(=O)Nc2cccc3ccccc23)[nH]c(=O)c1C	-	-	-	-	-	-
CC(=O)Nc1ccc(Oc2ccccc2)cc1	-	-	-	-	-	-
